L3MBTL1 inh: inhibitors of human L3MBTL1; AlphaScreen L3MBTL1–H3K9me1 peptide binding; actives 0.66% (n = 230,000); Potency, µM (top dose mostly 57.1 µM), without a hit: at the highest dose activity, negative = inhibition, most hits filed as inhibitors; further: on the % scale 0 is the no-effect control and ±100 the full control effect; nearly all actives have a fitted effect of over 60% in size
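AlphaScreen assay: L3MBTL1 (50 nM final) was preincubated 30 min at room temperature with biotinylated H3(1-15)K9me1 peptide (75 nM final), then 30 min with library compounds; streptavidin donor and nickel chelate acceptor beads (10 ug/mL final) added, 30 min dark.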
JMJD2A Tudor inh: JMJD2A Tudor domain (human) inhibition | actives 4.4% (n = 390,000) | AlphaScreen JMJD2A-Tudor / H3K4me3 peptide binding | Potency, µM (doses to about 114 µM), inactives show at the highest dose activity change, negative = inhibition, usual class: inhibitors; further: on the % scale 0 is the no-effect control and ±100 the full control effect; nearly all actives have a fitted effect of over 50% in size
BAZ2B block: inhibitors of human BAZ2B bromodomain | Q9UIF8 | AlphaScreen BAZ2B-H3K14Ac peptide displacement | Potency, µM (series often up to 114 µM), for inactives: at the highest dose activity change, negative = inhibition, usual class: inhibitors | actives 4.4% (n = 360,000); further: on the % scale 0 is the no-effect control and ±100 the full control effect; nearly all actives have a fitted effect of over 60% in size
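AlphaScreen displacement of biotin-H3(5-23)K14Ac peptide (50 nM final) from BAZ2B (50 nM final) in PBS pH 7.4, 0.01% Tween-20; complex preformed 30 min RT, then compounds (top 110 uM) 30 min RT, beads 20 min dark.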
Sfp PPTase inh: blocks B. subtilis Sfp PPTase activity; actives 3.5% (n = 310,000); Biochemical Sfp PPTase activity, qHTS; AID 1490; Q9F4F7; Potency, µM, inactives show largest response in the series, negative = inhibition, hits mostly inhibitors;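 further: the enzyme is Sfp with the accession as filed and its product quenches rhodamine fluorescence; 0% = enzyme reaction without inhibitor and -100% = no enzyme wells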
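After 15 min at room temperature with compound, 15 nM Sfp received 5 uM rhodamine-CoA plus 12.5 uM BHQ-2-ybbR (50 mM Hepes pH 7.6, 10 mM MgCl2). Rate came from the fluorescence difference over 30 min, ex 525/em 598 nm.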
HP1b chromo inh: blocks HP1-beta chromodomain binding to methylated histone tails | P83916 | AlphaScreen HP1-beta / biotin-H3K9me3 peptide binding | Potency, µM (series often up to 114 µM), for inactives: at the highest dose activity change, negative = inhibition, most hits filed as inhibitors | actives 0.56% (n = 390,000) | AID 540317; further: nearly all actives have a fitted effect of over 70% in size
Target sequence (P83916 whole entry, looked up): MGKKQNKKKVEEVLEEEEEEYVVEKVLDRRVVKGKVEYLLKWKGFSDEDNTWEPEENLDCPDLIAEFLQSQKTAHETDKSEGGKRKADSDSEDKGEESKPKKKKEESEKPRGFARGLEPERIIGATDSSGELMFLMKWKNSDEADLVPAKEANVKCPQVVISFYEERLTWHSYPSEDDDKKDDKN
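AlphaScreen: HP1-beta (50 nM) preformed 30 min with biotin-H3(1-18)K9me3 peptide (50 nM) in PBS pH 7.4, 0.01% Tween-20. Compound added for 30 min at RT, then streptavidin donor/nickel chelate acceptor beads (10 ug/mL) for 30 min.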
G9a inh: blocks human histone lysine methyltransferase G9a | Q96KQ7 | G9a H3K9 monomethylation, AlphaScreen, 2 h | Potency, µM (titrated, usually from 102 µM), for inactives: at the top dose activity, negative = inhibition, actives largely listed as inhibitors | actives 8.8% (n = 350,000) | AID 504332; further: on the % scale 0 is the no-effect control and ±100 the full control effect; nearly all actives have a fitted effect of over 75% in size
Target sequence (Q96KQ7 913-1193 limits assumed): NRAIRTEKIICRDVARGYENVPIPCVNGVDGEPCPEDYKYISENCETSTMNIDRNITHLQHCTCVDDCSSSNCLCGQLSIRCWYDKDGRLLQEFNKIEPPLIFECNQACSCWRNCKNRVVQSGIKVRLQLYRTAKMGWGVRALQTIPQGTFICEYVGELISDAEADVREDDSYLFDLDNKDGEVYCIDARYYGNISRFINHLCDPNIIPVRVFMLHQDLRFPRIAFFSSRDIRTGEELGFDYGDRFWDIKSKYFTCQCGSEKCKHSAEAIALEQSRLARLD
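Using a bead-based AlphaScreen, monomethylated H3K9 product from 2 h room-temperature reactions (G9a 20 nM, peptide 500 nM, SAM 20 uM) was detected with 0.5 ug/mL rabbit anti-H3K9me1 antibody.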
An asterisk follows results filed as active; ? = inconclusive; / = not tested or not shown; [ ] = another dose, or the depositor's remark. Sampled rows, rich in hits. Any-hit rate of the full collection: about 12%. The call rests on the fitted dose curve; in most records, active means well fitted curve in the direction sought with a large enough effect; inconclusive means small, poorly fitted or top-dose-only effect, or another doubt; inactive means no such curve, though single readings can be large; an effect the other way counts as inactive or inconclusive. Potency means the concentration at half of the fitted maximal effect.

SMILES | L3MBTL1 inh | JMJD2A Tudor inh | BAZ2B block | Sfp PPTase inh | HP1b chromo inh | G9a inh
CCNc1nc(NCC)n2c(SCC(=O)Nc3cc(OC)ccc3OC)nnc2n1 | -5.0% | -21.4% | 5.7% | / | 2.4% | 8.8%[0.501 µM]
O=c1cc(-c2ccccc2)cc(-c2ccccc2)n1O | -13.4% | 50.1µM* | 35.5µM* | / | 6.7% | 14.5%[12.7 µM]
COc1ccc(C2Nc3ccccc3C(=O)N2Cc2cccc(Cl)c2)cc1COc1ccc(NC(C)=O)cc1 (stereo not drawn) | / | -30.6% | / | / | / | /
Cc1ccc(-c2nc3cnccn3c2Nc2ccc3c(c2)OCCO3)o1 | -13.6% | ? | ? | 35.5µM* | -27.4% | 10µM*
CCC(CC)c1nn2c(=O)cc(COc3ccc(NC(=O)c4ccccc4Cl)cc3)nc2s1 | / | 6.0% | -2.6% | / | 54.0% | -4.3%[59 µM]
CC(C)(C)NC(=O)C(c1ccncc1)N(Cc1cccs1)C(=O)Cn1nnc(-c2ccc(F)cc2)n1 (stereo not drawn) | 1.7% | -22.6% | 2.9% | 3.3% | 43.1% | 3.8%[59 µM]
O=C(O)C(Cc1ccnc2ccccc12)=NO | / | 3.16µM* | / | / | 25.4% | /
Cn1nnnc1N=N/C(=N/Nc1ccccc1)c1ccccc1 | 2.82µM* | 1.58µM* | 1.26µM* | 2.2% | 28.2µM* | /
CC(=O)c1cccc(OCC(O)CNCCOc2ccc(C)cc2)c1 (stereo not drawn) | / | 3.98µM* | 50.1µM* | -17.6% | -4.8% | 39.8µM*
C=CCc1cccc2cc(C(=O)Nc3ccccc3C(=O)O)c(=O)oc12 | -28.3% | -35.0% | 50.1µM* | -4.5% | 3.7% | 12.6µM*
CC(C)(C)C(=O)NC(=S)N1CCc2ccccc21 | -9.6% | -28.9% | ? | -27.2% | -21.8%[57 µM] | 20µM*
COc1ccc(C(=O)CSc2nnc(-c3ccco3)n2C)cc1 | 0.1% | -8.8% | 4.9% | -7.9% | 31.7% | -7.9%[59 µM]
C[C@H]1[C@@H](OC(=O)CCC(=O)O)OC2OC3(C)CC[C@H]4[C@H](C)CC[C@@H]1[C@@]24OO3 (stereo partly drawn) | / | / | / | 12.9% | / | -10.2%[12.7 µM]
CC1CCCCN1C(=O)Cn1cnc2cc([N+](=O)[O-])ccc2c1=O (stereo not drawn) | 3.2% | 14.1µM* | ? | -0.6% | -14.3% | -5.9%
Cn1c(=O)c2c(SCC(=O)NCC3CCCO3)nc(-c3cccs3)nc2n(C)c1=O (stereo not drawn) | -4.0% | / | -0.5% | 8.6% | / | 50.1µM*
C#CCOCCOCCOCCNc1nc(N2CCN(C(=O)CCCCCCCCCCNC(=O)[C@@H](CCSC)n3cc(CCO)nn3)CC2)nc(N2CCN(C(=O)CCCCCCCCCCNC(=O)[C@H](CO)n3cc(CCCCCN)nn3)CC2)n1 | -12.1% | 79.4µM* | ? | / | ? | -11.2%[2.33 µM]
COC(=O)CNC(=O)c1ccc(NS(=O)(=O)c2cc([N+](=O)[O-])ccc2Cl)cc1 | -25.3% | -15.0% | 15.8% | -23.5% | 11.3% | 56.2µM*
Nc1c2c(nc3ccccc13)CCC2 | -25.4% | -22.2% | -4.8% | -5.8% | 23.8% | -17.7%[59 µM]
O=C(CN1C(=O)NC2(CCCC2)C1=O)Nc1cc(Cl)ccc1N1CCOCC1 | -3.9% | -7.5% | 8.8% | / | 13.8% | -39.6%
COc1ccccc1Nc1ccc(S(=O)(=O)N2CCCCC2)cc1[N+](=O)[O-] | -1.3% | 10µM* | 8.91µM* | 4.3% | ? | ?
C=Cc1ccc(Cn2c(C(=O)O)c(CNCc3ccccc3)c3ccc(C)cc32)cc1 | / | ? | 50.1µM* | / | -0.1% | ?
Cc1c(NC(=O)c2ccc(COc3ccc4ccccc4c3)o2)c(=O)n(-c2ccccc2)n1C | -10.9% | -31.4% | 50.1µM* | -10.1% | 1.3% | ?
Cc1ccc(NC(=O)N/C=C/c2ccc(Cl)cc2)cc1 | -11.6% | -21.9%[11.4 µM] | -35.8%[57.1 µM] | -3.1% | 6.9% | 9.9%
Brc1ccc(C2=CC(c3cccs3)n3ncnc3N2)cc1 (stereo not drawn) | -2.5% | -21.6% | 3.6% | 79.4µM* | 24.1% | 11.1%[0.501 µM]
